Reference: PubChem BioAssay (NCATS)
Values joined by “and” are separate entries in the source; they are usually repeats but may differ in a detail not shown here. Equal values may be shown once. Active and inactive are the calls of the source. The call rests on the fitted dose curve; in most records, active means well fitted activation curve with a large enough effect; inconclusive means small, poorly fitted or top-dose-only effect; inactive means no such curve, though single readings can be large or run the other way.

target: Cytochrome P450 3A4 (Homo sapiens) (UniProt P08684); assay: qHTS Assay for Activators of Cytochrome P450 3A4 (AID 885); conditions: recombinant CYP3A4, Luciferin-PPXE luminescence, 60 min; series mostly up to 57.1 µM; activity change, positive = activation: at the top concentration; further: nearly all actives have a fitted effect of over 65% in size
Sequence (P08684 whole entry, looked up): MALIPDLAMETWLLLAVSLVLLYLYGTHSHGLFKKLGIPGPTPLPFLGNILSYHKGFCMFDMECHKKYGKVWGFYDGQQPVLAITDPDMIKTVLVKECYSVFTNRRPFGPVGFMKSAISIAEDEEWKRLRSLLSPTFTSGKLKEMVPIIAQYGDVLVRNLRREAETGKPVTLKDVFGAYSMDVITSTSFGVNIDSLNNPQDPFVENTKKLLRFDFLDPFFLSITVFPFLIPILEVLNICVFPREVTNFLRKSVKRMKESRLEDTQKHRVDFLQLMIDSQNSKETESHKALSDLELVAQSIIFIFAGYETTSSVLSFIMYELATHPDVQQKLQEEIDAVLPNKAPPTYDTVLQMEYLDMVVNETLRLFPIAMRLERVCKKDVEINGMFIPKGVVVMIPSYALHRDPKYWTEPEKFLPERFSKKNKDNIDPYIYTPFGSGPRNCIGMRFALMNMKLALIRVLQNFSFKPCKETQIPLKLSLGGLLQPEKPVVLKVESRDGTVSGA
Method in brief: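 Activators are scored by enhanced luminescence from CYP3A4 conversion of luciferin-PPXE (25uM, equal to KM) to luciferin, after 60 min at RT with an NADPH-regenerating system.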

Activity change, positive = activation, inactive:
CO[C@@H]1COC(=O)C/C=C\[C@@H](C)[C@@H]2C=C[C@H](O)[C@@H](COC(=O)CCC[C@H]1C)O2 -44.8% [at 11.4 µM]
CO[C@H]1COC(=O)[C@H]2CCCN2C(=O)C/C=C\[C@@H](C)[C@H](OC)COC(=O)[C@@H](OCc2ccccc2)/C=C\[C@@H]1C -30.9% [at 11.4 µM]
COC(=O)[C@@H]1C[C@@]2(O)[C@@H](O)[C@@H](O)[C@@H](O)C[C@H]2N1CC1CCCCC1 -36.1%
CC(C)Cn1c(N)c(C(=O)COC(=O)c2cc(C(F)(F)F)nc3c(C(F)(F)F)cccc23)c(=O)n(C)c1=O -41.9%
C#CCCCO/N=C1/C[C@@H](O)[C@@H](O)[C@@H]2[C@@H]3C(=O)N(C[C@@H]4CCCO4)C(=O)[C@H]3CC[C@@H]12 -39.4% [at 11.4 µM]
N#Cc1ccc(C23CC4(C2)[C@H](CN(CC2CCCCC2)[C@@H]4c2ccccc2)C3c2ccc(Cl)nc2)cc1 (some centres undefined) -51%
FC(F)(F)c1ccc(CN2C[C@@H]3C(c4ccc(C(F)(F)F)cc4)C4(c5ccccc5)CC3(C4)[C@H]2c2ccccc2)cc1 (some centres undefined) -40.3%
CC(=O)[C@@H]1[C@H]2[C@H](C(=O)[C@H]3OC[C@@H]2O3)[C@H]2C=Cc3ccccc3N21 -52.2%
COC(=O)[C@@H]1C[C@@]2(O)[C@@H](O)[C@@H](O)[C@@H](O)C[C@H]2N1Cc1cc(F)ccc1F -30.5%
CO[C@@H]1COC(=O)C/C=C\[C@@H](C)[C@H](OC)COC(=O)[C@H](COCc2ccccc2)NC(=O)C/C=C\[C@H]1C -41.7% [at 11.4 µM]
COC(=O)NC(/C(C(=O)OC)=C(\C)NCc1ccccc1)c1ccccc1 (centres undefined) -30.2% [at 11.4 µM]
CO[C@H]1COC(=O)[C@H]2CCCN2C(=O)C/C=C\[C@@H](C)[C@H](OC)COC(=O)C/C=C\[C@@H]1C -32.7% [at 11.4 µM]
CCCC[C@@H]1CN2[C@H](c3ccc(Br)cc3)[C@@H](C)CC[C@H]2C(=O)O1 -59.6% [at 11.4 µM]
COC(=O)N1[C@H](C)C=C[C@]1(Cc1ccccc1)C(=O)NCc1ccc(N(C)C)cc1 -57.2%
CO[C@@H]1COC(=O)[C@H]2CCCN2C(=O)[C@@H](C)COC(=O)[C@H](COCc2ccccc2)NC(=O)C/C=C\[C@H]1C -38.2% [at 11.4 µM]
COC(=O)c1cccc(C23CC4(C2)[C@H](CN(CC2CCCCC2)[C@@H]4c2ccccc2)C3c2ccc(C(F)(F)F)cc2)c1 (some centres undefined) -57.7%
COC(=O)c1ccc(C23CC4(C2)[C@H](CN(CC2CCCCC2)[C@@H]4c2ccccc2)C3c2ccc(C(F)(F)F)cc2)cc1 (some centres undefined) -54.9%
COC(=O)c1cccc(C23CC4(C2)[C@H](CN(C)[C@@H]4c2ccccc2)C3c2ccc(Cl)nc2)c1 (some centres undefined) -51.4%
O=C1[C@H]2[C@H]3[C@H](O)[C@H](O)C/C(=N/OC[C@@H](O)COCc4ccco4)[C@@H]3CC[C@@H]2C(=O)N1c1cccc(Oc2ccccc2)c1 -40.2% [at 11.4 µM]
CO[C@H]1COC(=O)C/C=C\[C@@H](C)COC(=O)[C@@H](CCSC)NC(=O)C/C=C\[C@@H]1C -36.9% [at 11.4 µM] and -35.4% [at 11.4 µM]
Cn1c(=O)cc(N)n(Cc2ccccc2)c1=O -51.2%
CN1C[C@@H]2C(c3ccccc3)C3(c4ccccc4)CC2(C3)[C@H]1c1ccccc1 (some centres undefined) -59.9%
COC(=O)[C@@H]1C[C@@]2(O)[C@H](O)[C@H](O)[C@H](O)C[C@H]2N1Cc1cc(OC)cc(OC)c1 -39.3%
O=C1[C@@H]2[C@H]3[C@H](O)[C@H](O)C/C(=N/OCc4ccccc4)[C@H]3CC[C@H]2C(=O)N1c1ccc(F)cc1F -34.3% [at 11.4 µM]
CO[C@H]1COC(=O)[C@@H](C)COC(=O)[C@@H](Cc2ccccc2)NC(=O)C/C=C\[C@H]1C -36.8% [at 11.4 µM]
CC(=O)OC[C@@H]1O[C@H](C/C=N\OCC[C@H]2C=C[C@H](OC(C)=O)[C@@H](COC(C)=O)O2)C=C[C@@H]1OC(C)=O -31% [at 11.4 µM]
C[C@H]1CC[C@H]2C(=O)N3[C@H](c4ccc(Br)cc4)[C@@H](C)CC[C@H]3C(=O)N2[C@@H]1c1ccc(Br)cc1 -43.1% [at 11.4 µM]
O=C1[C@H]2[C@H]3[C@H](O)[C@H](O)C/C(=N/OCc4ccccc4)[C@H]3CC[C@@H]2C(=O)N1Cc1ccc2c(c1)OCO2 -96.1% [at 11.4 µM]
COC(=O)[C@@H]1C[C@@]2(O)[C@H](O)[C@H](O)[C@H](O)C[C@H]2N1Cc1ccc(-c2ccccc2)cc1 -55.8%
